In test [1] the target is Rap guanine nucleotide exchange factor 3 (Homo sapiens) (UniProt O95398). In words: Confirmatory qHTS for agonist of cAMP-regulated guanine nucleotide exchange factor 3 (EPAC1) (AID 1645881;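 also: EPAC1 catalysed release of BODIPY-GDP from Rap1B seen as fluorescence loss; 100% = effect of cAMP agonist control; nearly all actives have a fitted effect of over 75% in size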). (In general: qHTS replaces the single test concentration by a dilution series.)
The target in test [2] is Rap guanine nucleotide exchange factor 4 (Homo sapiens) (UniProt Q8WZA2). Nature of the test: Confirmatory qHTS for agonist of cAMP-regulated guanine nucleotide exchange factor 4 (EPAC2) (AID 1645884).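 Also: nucleotide exchange releases bodipy-GDP from Rap1 and this lowers its fluorescence; % is scaled to controls: 0 for no effect and ±100 for the full control effect; nearly all actives have a fitted effect of over 65% in size.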
Test [3] shares this target. In words: Confirmatory qHTS for antagonist of cAMP-regulated guanine nucleotide exchange factor 4 (EPAC2) (AID 1645885). Also: nearly all actives have a fitted effect of over 25% in size. Also: potency is read from the fitted curve at half-maximal effect. As to activity change, negative = inhibition: % is scaled to controls: 0 for no effect and ±100 for the full control effect.
Test [4] addresses Rap guanine nucleotide exchange factor 3 (Homo sapiens) (UniProt O95398). In words: Counterscreen qHTS for antagonist of cAMP-regulated guanine nucleotide exchange factor 3 (EPAC1) (AID 1645888).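 Also: fluorescence loss as bound BODIPY-GDP is released from Rap1B; % of control where 0% means no effect.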 The method in brief: (§1)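 Measured: fluorescence of BODIPY-GDP bound to Rap1B, which falls as exchange proceeds. Conditions include 50 uM competing GDP, 5 and 30 min reads, and a later cAMP challenge for antagonist detection.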

For test [5] the target is unchanged. Nature of the test: Counterscreen qHTS for agonist of cAMP-regulated guanine nucleotide exchange factor 3 (EPAC1) (AID 1645889). Also: % of control where 0% means no effect; nearly all actives have a fitted effect of over 40% in size. The method in brief:
as §1

Structures are written as SMILES. Results filed as inconclusive are left out. A number with no mark means an inactive call. Activity calls are given as the source filed them. Calls follow the shape of the dose curve; as a rule, active = well fitted curve in the direction sought with a large enough effect; inconclusive = small, poorly fitted or top-dose-only effect, or another doubt; inactive = no such curve, though single readings can be large; an effect the other way counts as inactive or inconclusive.

We go through 20 molecules from PubChem BioAssay (NCATS).

Rap guanine nucleotide exchange factor 3 (Homo sapiens), sequence (O95398 whole entry, looked up): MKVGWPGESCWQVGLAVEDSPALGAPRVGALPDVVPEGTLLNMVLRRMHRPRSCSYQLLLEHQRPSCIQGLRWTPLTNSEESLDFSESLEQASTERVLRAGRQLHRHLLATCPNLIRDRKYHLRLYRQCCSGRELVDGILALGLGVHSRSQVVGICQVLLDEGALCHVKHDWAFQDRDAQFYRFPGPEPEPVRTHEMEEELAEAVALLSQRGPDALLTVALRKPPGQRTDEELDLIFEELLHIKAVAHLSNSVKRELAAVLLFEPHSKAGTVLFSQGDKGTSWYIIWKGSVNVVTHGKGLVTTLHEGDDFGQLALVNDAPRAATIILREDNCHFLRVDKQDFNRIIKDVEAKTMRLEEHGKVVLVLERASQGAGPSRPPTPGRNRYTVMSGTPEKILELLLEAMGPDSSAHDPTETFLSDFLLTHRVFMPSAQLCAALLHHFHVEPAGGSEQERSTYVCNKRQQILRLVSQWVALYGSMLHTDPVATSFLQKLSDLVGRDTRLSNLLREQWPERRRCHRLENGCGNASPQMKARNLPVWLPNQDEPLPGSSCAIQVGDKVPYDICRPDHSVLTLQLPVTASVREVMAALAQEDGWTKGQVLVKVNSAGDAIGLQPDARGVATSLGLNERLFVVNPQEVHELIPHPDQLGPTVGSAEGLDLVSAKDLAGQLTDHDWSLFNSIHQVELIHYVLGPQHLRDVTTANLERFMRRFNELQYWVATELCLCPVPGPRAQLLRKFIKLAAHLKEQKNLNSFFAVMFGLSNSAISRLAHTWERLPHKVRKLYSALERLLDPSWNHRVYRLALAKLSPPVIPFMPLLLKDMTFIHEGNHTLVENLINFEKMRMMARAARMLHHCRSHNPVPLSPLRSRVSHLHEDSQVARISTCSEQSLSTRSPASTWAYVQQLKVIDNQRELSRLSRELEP
Rap guanine nucleotide exchange factor 4 (Homo sapiens), sequence (Q8WZA2 whole entry, looked up): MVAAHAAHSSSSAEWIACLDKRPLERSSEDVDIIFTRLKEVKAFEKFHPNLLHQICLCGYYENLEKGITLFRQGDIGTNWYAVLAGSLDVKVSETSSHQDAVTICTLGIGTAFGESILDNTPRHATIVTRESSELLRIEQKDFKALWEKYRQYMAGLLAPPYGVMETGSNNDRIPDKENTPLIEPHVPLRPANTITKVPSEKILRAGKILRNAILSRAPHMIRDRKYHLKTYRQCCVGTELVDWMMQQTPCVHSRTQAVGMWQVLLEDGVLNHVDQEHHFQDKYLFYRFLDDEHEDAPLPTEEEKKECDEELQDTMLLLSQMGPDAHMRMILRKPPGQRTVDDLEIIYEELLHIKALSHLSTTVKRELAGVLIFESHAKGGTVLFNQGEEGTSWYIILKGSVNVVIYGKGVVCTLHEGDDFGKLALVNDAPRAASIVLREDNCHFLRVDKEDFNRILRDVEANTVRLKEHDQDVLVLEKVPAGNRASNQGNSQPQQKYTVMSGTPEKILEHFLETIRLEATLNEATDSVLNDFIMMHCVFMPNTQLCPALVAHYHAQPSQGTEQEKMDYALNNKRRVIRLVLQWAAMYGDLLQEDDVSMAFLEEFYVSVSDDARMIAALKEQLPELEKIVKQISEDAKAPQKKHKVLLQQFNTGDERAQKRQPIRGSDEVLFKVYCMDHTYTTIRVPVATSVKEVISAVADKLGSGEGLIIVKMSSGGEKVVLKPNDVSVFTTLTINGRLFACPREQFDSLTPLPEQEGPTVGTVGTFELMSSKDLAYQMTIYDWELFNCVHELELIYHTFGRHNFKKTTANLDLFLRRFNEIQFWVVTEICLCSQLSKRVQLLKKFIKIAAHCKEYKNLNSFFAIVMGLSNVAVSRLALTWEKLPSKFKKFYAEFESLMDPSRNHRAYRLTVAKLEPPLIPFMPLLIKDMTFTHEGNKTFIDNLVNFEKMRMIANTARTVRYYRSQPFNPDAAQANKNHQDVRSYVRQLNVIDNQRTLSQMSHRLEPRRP

Take `Nc1ccc(C(=O)N/N=C/c2cn(Cc3ccccc3F)c3ccccc23)cc1`: the Potency result in test [1] and in test [3] was “inactive” each time. The activation in test [2] was 7.25% [at 17.1 µM, percent relative to cAMP agonist control]; in test [5], 39.9% [at 30.8 µM]. For the same molecule, in test [4], the activity change, negative = inhibition is 31.2% [at 30.8 µM].

As to `Cc1cccc(C(=O)N=c2c(C#N)cc3c(=O)n4cccc(C)c4nc3n2Cc2ccco2)c1`, the Potency result in test [1], in test [2], in test [3], in test [4] and in test [5] was “inactive” throughout.

Turning to `CCOC(=O)c1ccc2c(c1)C1C=CCC1C(C(=O)OCC)N2` (stereo not given), the Potency entry in test [1] and in test [3] was “inactive” in each case. Moreover, the activation in test [2] was 4.17% [at 17.1 µM, percent relative to cAMP agonist control]; in test [5] it was 32.7% [at 30.8 µM]. Further, the activity change, negative = inhibition in test [4] was -1.12% [at 30.8 µM].

Regarding `Cc1c(C(=O)N2CCN(c3ncccn3)CC2)oc2c(Cl)cccc12`, the Potency entry in test [1], in test [2], in test [3], in test [4] and in test [5] was “inactive” each time.

For `CCCCCC(=O)Nc1cccc(C2=NOC3(C2)C[C@@H](C(N)=O)N(C(=O)CC(c2ccccc2)c2ccccc2)C3)c1` (stereo not given in full), the Potency result in test [1] and in test [3] was “inactive” each time. Also, the activation was 9.87% [at 17.1 µM, percent relative to cAMP agonist control] in test [2] and 34.5% [at 30.8 µM] in test [5]. In addition, the activity change, negative = inhibition in test [4] is -21.4% [at 30.8 µM].

As for `CC(C)CC1C(=O)N(Cc2cn(Cc3ccco3)nn2)CCS(=O)(=O)N1Cc1ccc(-c2ccccc2)cc1` (stereo not given), the Potency entry in test [1], in test [2], in test [4] and in test [5] was “inactive” in each case. For the same molecule, in test [3], the Potency is 19 µM (active).

Turning to `O=C(Nc1ccc(-c2nnc(-c3ccco3)o2)cc1)C(c1ccccc1)c1ccccc1`, the Potency result in test [1], in test [2], in test [3], in test [4] and in test [5] was “inactive” each time.

Regarding `CSc1cccc(NC(=O)Cn2nnc(C(=O)NCCc3ccccc3)c2N)c1`, the Potency entry in test [1], in test [2], in test [4] and in test [5] was “inactive” throughout. Moreover, the outcome in test [3] was “inactive [at 12.7 µM]”.

With `CCOC(=O)C1=C(C)N=c2sc(=Cc3cc(Cl)c(OCC(=O)O)c(Cl)c3)c(=O)n2C1c1cccc(OC)c1` (stereo not given), the Potency result in test [1], in test [2], in test [3], in test [4] and in test [5] was “inactive” throughout.

Consider `O=C(CSc1ccc(-c2ccco2)nn1)c1ccc(F)cc1`, for which the Potency result in test [1], in test [2], in test [3], in test [4] and in test [5] was “inactive” in each case.

`Cc1ccc(SCC(=O)OCC(=O)N(C)CC(=O)Nc2ccc(F)cc2)cc1C`: the Potency entry in test [1] and in test [3] was “inactive” each time. Moreover, the activation in test [2] is 5.96% [at 17.1 µM, percent relative to cAMP agonist control]; in test [5] it was 26.8% [at 30.8 µM]. Moreover, the activity change, negative = inhibition in test [4] was -28.7% [at 30.8 µM].

As to `Cc1cccc(NC(=O)c2ccc(-n3cncn3)c([N+](=O)[O-])c2)c1`, the Potency result in test [1] and in test [3] was “inactive” in each case. The activation was 2.79% [at 17.1 µM, percent relative to cAMP agonist control] in test [2] and 23.9% [at 30.8 µM] in test [5]. Moreover, the activity change, negative = inhibition in test [4] was -21.4% [at 30.8 µM].

For the molecule `CC(C)C(=O)NC(c1ccccc1)c1cc([N+](=O)[O-])c2cccnc2c1O` (stereo not given), the Potency result in test [1] and in test [3] was “inactive” throughout. The activation in test [2] was 4.72% [at 17.1 µM, percent relative to cAMP agonist control]; in test [5], 39.4% [at 30.8 µM]. Moreover, in test [4], the activity change, negative = inhibition was -3.56% [at 30.8 µM].

Regarding `O=C(N/N=C/c1ccc(O)c([N+](=O)[O-])c1)C1CC1(c1ccccc1)c1ccccc1` (stereo not given), the Potency result in test [1] and in test [3] was “inactive” throughout. Moreover, the activation in test [2] is 2.95% [at 17.1 µM, percent relative to cAMP agonist control]; in test [5] it was 11.6% [at 30.8 µM]. Besides, the activity change, negative = inhibition in test [4] was -23.6% [at 30.8 µM].

For `Oc1ccccc1CNc1ccc(OC(F)(F)F)cc1`, the Potency result in test [1], in test [2], in test [3], in test [4] and in test [5] was “inactive” throughout.

Consider `Cc1ccc2nc3sc(C(=O)Nc4c(C)[nH]c(=O)[nH]c4=O)c(N)c3cc2c1`, for which the Potency entry in test [1] and in test [3] was “inactive” throughout. Besides, the activation in test [2] is 4.59% [at 17.1 µM, percent relative to cAMP agonist control]; in test [5] it was 5.21% [at 30.8 µM]. Besides, in test [4], the activity change, negative = inhibition is 2.13% [at 30.8 µM].

On to `O=C1CC(c2c(F)cccc2Cl)c2c(ccc3ccccc23)N1` (stereo not given), for which the Potency result in test [1], in test [2], in test [3], in test [4] and in test [5] was “inactive” each time.

For the molecule `C=CCc1ccccc1OCc1nc2ccccc2n1CC`, the Potency entry in test [1], in test [2], in test [3], in test [4] and in test [5] was “inactive” each time.

On to `COc1cc(CN(C)CC2CCCN(CCc3ccccc3F)C2)cc(Cl)c1OC` (stereo not given), for which the Potency entry in test [1], in test [2], in test [3], in test [4] and in test [5] was “inactive” each time.

Regarding `Cn1c(SCC(=O)Nc2ccc(C(=O)O)cc2)nc2scc(-c3ccccc3Cl)c2c1=O`, the Potency result in test [1], in test [2], in test [4] and in test [5] was “inactive” in each case. Besides, in test [3], the Potency was 42.6 µM (active).
